# Test results reported in PubChem BioAssay AID1345085 (National Center for Advancing Translational Sciences (NCATS), 2018).
# Results filed as inconclusive are left out. Values without a mark were called inactive. Active and inactive are the calls of the source. The call rests on the fitted dose curve; in most records, active means well fitted cell-killing curve with a large enough effect; inconclusive means small, poorly fitted or top-dose-only effect, or effect the other way; inactive means no such curve, though single readings can be large or run the other way.
# Tested on: HeLa
# Experiment: Confirmatory qHTS for gynecologic anti-cancer compounds from libraries of approved drugs and bioactive compounds; further: nearly all actives have a fitted effect of over 55% in size
# Details: gynecologic cancer cell panel viability, ATPlite luminescence, 48 h; series mostly up to 57.6 µM; activity change, negative = viability loss: at the top concentration
# Summary of the method: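 IC50 values derive from an ATPlite ATP-content luminescence assay following 48 h treatment at 37 C. Each compound ran as an 11-concentration, threefold series (57.5 uM to 0.977 nM); HEK 293T served as control line for selectivity index.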
# On the % scale 0 is the no-effect control and ±100 the full control effect; potency means the concentration at half of the fitted maximal effect.
SMILES,Potency,"activity change, negative = viability loss"
COc1cc(-c2nn(C3CCC(N4CCN(C(C)=O)CC4)CC3)c3ncnc(N)c23)ccc1NC(=O)c1cc2ccccc2n1C (configuration not stated),30.6 µM (active),
O=C(c1ccc(/C=C/c2n[nH]c3ccccc23)cc1)N1CCNCC1,3.43 µM (active),
Cc1cnc(Nc2ccc(OCCN3CCCC3)cc2)nc1Nc1cccc(S(=O)(=O)NC(C)(C)C)c1,3.85 µM (active),
CCn1cc(-c2ccnc3[nH]c(-c4cccc(CN(C)C)c4)cc23)c(-c2ccc(NC(=O)N(C)C)cc2)n1,2.98 µM (active),
CN1CCN(c2ccc(OC(F)(F)F)c(Nc3ncc4c(n3)-c3c(c(C(N)=O)nn3CCO)CC4)c2)CC1,0.0611 µM (active),
CN1CCN(Cc2ccc(NC(=O)Nc3ccc(Oc4cc(NC(=O)C5CC5)ncn4)cc3)cc2C(F)(F)F)CC1,0.306 µM (active),
CN(C)C1CCN(C(=O)c2ccc(NC(=O)Nc3nc(N4CCOCC4)nc(N4CCOCC4)n3)cc2)CC1,0.769 µM (active),
Nc1ccc(C(=O)Nc2cccc(-c3nc(N4CCOCC4)c4oc5ncccc5c4n3)c2)cn1,7.69 µM (active),
COc1cc2nccc(Oc3ccc(NC(=O)Nc4cc(C)on4)c(Cl)c3)c2cc1OC,15.3 µM (active),
CC(Oc1ccc2[nH]nc(/C=C/c3cnn(CCO)c3)c2c1)c1c(Cl)cncc1Cl (configuration not stated),0.172 µM (active),
COc1cc(Nc2ncc(F)c(Nc3ccc4c(n3)N(COP(=O)(O)O)C(=O)C(C)(C)O4)n2)cc(OC)c1OC,1.72 µM (active),
NC(=O)c1cccc2cn(-c3ccc([C@@H]4CCCNC4)cc3)nc12,,-7.4%
